Test results reported in PMC4552634, “A New Set of Chemical Starting Points with Plasmodium falciparum Transmission-Blocking Potential for Antimalarial Drug Discovery” (PLoS ONE, 2015).
Hit rate of the full screen: of about 13,000 compounds, about 3,200 (25%) showed an effect of 50% or more. This is one part of the list.

What follows are compounds tested on P. falciparum stage V gametocytes. Conditions: 48 h, 5 µM; inhibitor.
Parameters: BacTiter-Glo ATP luminescence viability of purified stage V gametocytes in 384-well plates, per cent inhibition versus DMSO

Compound	% Inhibition
NC(N)=NC(=O)Nc1ccc(Cl)c([N+](=O)[O-])c1 [TCMDC-137567]	-21.87%
Cc1ccc2nc(N(CCCn3ccnc3)C(=O)C=Cc3cccs3)sc2c1 [TCMDC-124927]	1.025%
COc1ccc(NC(=O)c2ccc(NC(=O)c3ccc(Cl)cc3)cc2)cc1N1CCN(C)CC1 [TCMDC-138188]	5.64%
Cn1nc(-c2ccc(CN[C@@H]3CCc4ccc(O)cc43)cc2)c2cnc(NC3CCCC3)nc21 [TCMDC-135029]	-22.32%
Cc1[nH]c(C)c(-c2ccc(OCc3cc(C(F)(F)F)cc(C(F)(F)F)c3)nc2)c(=O)c1Cl [TCMDC-135814]	52.24%
OC(CNc1ccnc(Nc2ccc(Cl)cc2)n1)c1ccccc1C(F)(F)F (stereo not drawn) [TCMDC-136579]	19.1%
CS(=O)(=O)c1ccccc1CNC(=O)c1ccc(-c2cccc(-c3nc4cc(C(F)(F)F)ccc4[nH]3)c2)cc1 [TCMDC-132504]	-46.91%
CO/C(=C\C=C\c1cc2cc(Cl)c(Cl)cc2[nH]1)C(=O)NCCCN1CC(C)N(C)CC1C (stereo not drawn) [TCMDC-139044]	-57.76%
COc1ccc(CNc2nc(NCc3ccc(C(F)(F)F)cc3)c3cc(OC)c(OC)cc3n2)cc1OC [TCMDC-132016]	104.7%
COCCNC(=O)C1CCN(C(c2ccc(Cl)cc2)c2ccc(Cl)cc2)CC1 [TCMDC-135519]	-9.136%
CCCC(=O)Nc1ccc(OCCCN(Cc2ccccc2OC(F)(F)F)c2ccc(C#N)c(C(F)(F)F)c2)cc1 [TCMDC-135667]	14.29%
CC(C)Oc1cccc(-c2ccc(C(=O)NCC3CCCN(Cc4cccc(C(F)(F)F)c4)C3)s2)c1 (stereo not drawn) [TCMDC-134362]	86.43%
Cc1cccc2nc(-c3ccc(-c4ccc(CN5CCC(CO)CC5)cc4)s3)[nH]c12.O=C(O)C(F)(F)F [TCMDC-133128]	-12.48%
COc1ccc2nccc([C@@H](O)CN3CCC(NCCc4c[nH]c5ccccc45)CC3)c2c1 [TCMDC-140938]	7.162%
Cc1ccc(-c2nc(NC(=O)Nc3ccc(C(F)(F)F)cc3)sc2C)cc1Cl [TCMDC-125584]	10.27%
Fc1ccc2[nH]c(-c3ccc(-c4ccc(CNCc5cnn(-c6ccccc6)n5)cc4)cc3)nc2c1.O=C(O)C(F)(F)F [TCMDC-132969]	45.68%
Cc1cccc2nc(-c3ccc(-c4cccc(NC(=O)C(C)CN(C)C)c4)s3)[nH]c12 (centres unmarked) [TCMDC-137116]	33.05%
CCOc1c(Br)cc(Cl)cc1CNCCCNc1nc2ccccc2[nH]1 [TCMDC-140106]	5.667%
COc1ccc2nccc([C@@H](O)CN3CCC(NCc4cc5cccc(OC)c5o4)CC3)c2c1 [TCMDC-140683]	-7.327%
CN(C)C(CNC(=O)c1cc(-c2ccncc2)c(-c2ccc(NC(=O)Nc3cccc(Cl)c3)cc2)o1)c1ccccc1 (centres unmarked) [TCMDC-135781]	-15.22%
Cc1cccc(-c2ccc3c(c2)CC(NCc2cccc(-n4ccnc4)c2)C3)c1 (centres unmarked) [TCMDC-134831]	2.381%
COc1cc2nc(N3CCN(C(=O)c4c(Cl)nsc4-c4ccccc4Cl)CC3)nc(N)c2cc1OC.O=C(O)C(F)(F)F [TCMDC-138186]	103.1%
Clc1ccc(OCc2ccccc2)c(Cc2ccc(-c3nc4ccncc4[nH]3)o2)c1 [TCMDC-136651]	10.18%

Compound	% Inhibition
Cc1cccc2[nH]c(-c3ccc(-c4ccc(CN5CCN(CC6CCCN(C)C6)CC5)cc4)cc3)nc12 (centres unmarked) [TCMDC-133898]	93.25%
COc1c(C(=O)NC2CCN(Cc3ccccc3)C2)cnc2ccccc12 (centres unmarked) [TCMDC-138996]	-11.57%
FC(F)(F)c1cnc(Sc2nnc(-c3ccco3)o2)c(Cl)c1 [TCMDC-125006]	-49.8%
O=C(/C=C/c1ccc(Cl)c(Cl)c1)NCCCCCN1CCC(CCNC(=O)/C=C/c2ccccc2F)CC1 [TCMDC-140006]	-17.66%
O=C(Nc1cc(C(F)(F)F)ccc1-n1cncn1)C1(c2ccccc2)CC1 [TCMDC-125454]	25.16%
CCN(CCNC(=O)Cn1c(C)cc2cc([N+](=O)[O-])ccc21)c1cccc(C)c1 [TCMDC-140764]	1.649%
CCn1c(CN2CCC(C)CC2)nc2cc(NC(=O)c3cccs3)ccc21 [TCMDC-124730]	-26.92%
Oc1ccccc1CCNC1CCc2ccccc2C1 (centres unmarked) [TCMDC-137890]	12.83%
CCN(CC)CCCNCc1ccc(-c2ccc(C(F)(F)F)cc2)cc1 [TCMDC-141087]	65.86%
CCOC(=O)c1c(-c2ccccc2)[nH]c2c(sc3ccccc32)c1=O [TCMDC-131540]	7.736%
CCCNCc1ccc(-c2ccc(CN(CCOC)C(=O)CCCOCc3ccccc3)cc2)nc1 [TCMDC-141543]	33.78%
COc1cccc(C23N=C(Nc4nc5ccccc5[nH]4)NC2(c2cccc(OC)c2)NC(Nc2nc4ccccc4[nH]2)=N3)c1 (stereo not drawn) [TCMDC-139087]	19.76%
CCCCCCCCn1c2c(c(=N)c3c1CCC3)CCC2 [TCMDC-125309]	92.39%
COc1ccc2nccc([C@@H](O)CN3CCC(NCc4cn5cc(F)ccc5n4)CC3)c2c1 [TCMDC-140778]	43.65%
Cc1cc(N[C@@H](CC(C)C)C(=O)NCc2cccs2)nc(NCCc2ccccc2)n1 [TCMDC-134779]	68.3%
C=C(C)Cn1cc(C2CCN(CCN3CCC(CNC(=O)c4ccc(-c5ccc(C#N)cc5)cc4)CC3)CC2)c2ccccc21 [TCMDC-138854]	103.5%
CC(C)C[C@H](NC(=O)c1ccc(OCCN2CCOCC2)cc1)C(=O)N[C@H](/C=N/N1CCN(C)C1=O)CCc1ccccc1 [TCMDC-136154]	6.527%
CC(C)CN1CCN(CCNc2c3ccccc3nc3ccccc23)CC1 [TCMDC-138008]	92.54%
O=C(NCCc1cccc(Cl)c1Cl)c1cnc(N2CCN(c3ccncc3)CC2)c(Cl)c1 [TCMDC-134597]	-18.32%
COc1cccc(CN2CCCC(OC(c3ccccc3)c3ccccc3)C2)c1O (centres unmarked) [TCMDC-136385]	-25.83%
NC(=NCCc1ccc(Cl)cc1)c1ccc(Cl)c(Cl)c1 [TCMDC-137459]	-9.34%
O=C(c1ccc([N+](=O)[O-])o1)N1CCN(c2nc3c(Cl)cccc3s2)CC1 [TCMDC-124316]	86.16%
O=C1C(c2ccccc2)=C(Nc2ccc(Cl)cc2)c2ccccc21 [TCMDC-125493]	32.25%

Compound	% Inhibition
Fc1ccc2nc(-c3ccc(-c4cccc(CN5CCN(CCN6CCOCC6)CC5)c4)cc3)[nH]c2c1 [TCMDC-133936]	-11.53%
c1cc(COc2ccc(C3=NCCN3)cc2)nc(COc2ccc(C3=NCCN3)cc2)c1 [TCMDC-137805]	-1.887%
CCC(C)c1ccc(NC(=O)Nc2ccnc3ccccc23)cc1 (centres unmarked) [TCMDC-139723]	3.75%
CC(C)CNCc1cccc(-c2ccc(CNc3ccc4ncccc4c3)cc2)c1 [TCMDC-140722]	48.08%
COc1ccc2nc(N3CCNCC3)nc(NCCCc3ccccc3)c2c1 [TCMDC-138367]	61.05%
O=C(NC1CCN(CCN2CCC(c3cn(CCO)c4ccccc34)CC2)CC1)c1ccc(-c2ccc(C(F)(F)F)cc2)cc1 [TCMDC-138871]	111.6%
N/C(=N\c1cccc(Cc2ccc([N+](=O)[O-])cc2)n1)Nc1ccccc1 [TCMDC-138952]	90.6%
COc1ccc(-c2ccc(CNC(=O)c3cccc(C#N)c3)c(F)c2)cc1CN1CCCN(C)CC1 [TCMDC-133367]	3.232%
CC(C)CN1C(=O)c2ccccc2C(C(=O)Nc2cccc(C#N)c2)C1c1cccs1 (centres unmarked) [TCMDC-124758]	44.13%
N#Cc1ccc(C(=O)Nc2cc(-c3cccc(O)c3)cc3[nH]ncc23)cc1 [TCMDC-134118]	16.86%
Cc1ccc(N2C(N)=NC(N)=NC2(C)C)cc1Cl [TCMDC-137708]	-11.46%
Cc1ccc2nc(C)cc(N/N=C/c3ccccc3[N+](=O)[O-])c2c1 [TCMDC-123975]	-3.364%
C=C[C@H]1CN2CC[C@@H]1C[C@H]2[C@H](O)c1cc(-c2ccc(F)cc2)nc2ccc(OC)cc12 [TCMDC-141374]	31.93%
COc1cc2nc(Nc3ccc4c(cnn4Cc4ccccc4)c3)nc(Nc3ccc4c(cnn4Cc4ccccc4)c3)c2cc1OC [TCMDC-138020]	106.8%
O=C(/C=C/c1ccc(Cl)c(Cl)c1)NCCCCCN1CCCC(CNC(=O)Nc2ccc(Oc3ccccc3)cc2)C1 (centres unmarked) [TCMDC-139522]	54.61%
Cn1cncc1CCN(Cc1ccc(-c2ccc(C(F)(F)F)cc2)cc1)C(=O)Cn1c(CCc2cccc(F)c2F)cc(=O)c2cccnc21 [TCMDC-141455]	99.09%
O=C(O)C1CC(=O)N(c2ccc(Cl)cc2)C1 (stereo not drawn) [TCMDC-125862]	2.166%
COc1ccc(O)c(C(=O)c2cc(C(=O)NCCc3ccccc3)c(=O)n(CCc3ccccc3)c2)c1 [TCMDC-125435]	-12.88%
COc1ccc(-c2onc(C(F)(F)F)c2-c2cc3ccccc3o2)c(O)c1 [TCMDC-124534]	7.209%
O=C1COC2(CN1C1CCN(Cc3ccc(O)cc3Cl)C1)c1ccccc1-c1ccccc12 (centres unmarked) [TCMDC-136341]	24.28%
CN1CCN(c2ccc3nc(-c4ccc(Cc5cc(Cl)ccc5OCc5ccccc5)o4)[nH]c3c2)CC1 [TCMDC-136708]	-32.6%
O=C(Nc1ccc2c(c1)CCC2)c1nc(N2CCN(c3ccncc3)CC2)ccc1Cl [TCMDC-135105]	30.18%
